In the supplement of paper PMC7411640:
Structures can show the parent of a compound that is named as a salt.

Test system: MDA-MB-468
Experiment: phospho-S6 immunofluorescence (DAPI-normalised), per-plate z-score; higher = higher phospho-S6 signal (less pathway suppression)
Conditions: co-treatment: GDC0941 450 nM; 24 h
Protocol: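 GPCR-targeted compound library (MedChemExpress HY-L006) tested on MDA-MB-468 PTEN-null TNBC cells in 384-well plates at 0.1, 1 or 10 uM, combined with vehicle, GDC0941 450 nM or lapatinib 1 uM, for 24 h. Phospho-S6 (S240/244) immunofluorescence normalised to DAPI and expressed as a per-plate z-score; values are the mean of biological triplicates.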

Structure (SMILES)	phospho-S6 immunofluorescence (z-score)
CCc1nc2c(C)nc(C)cc2n1-c1ccc(CCNC(=O)NS(=O)(=O)c2ccc(C)cc2)cc1 [Grapiprant] (compound 10 µM)	-0.05
COc1cc2nc(N3CCN(C(=O)C4CCCO4)CC3)nc(N)c2cc1OC (configuration not stated) [Terazosin (hydrochloride dihydrate)] (compound 10 µM)	0.82
NC(N)=Nc1nc(CSCCN/C=N/S(=O)(=O)c2ccc(Br)cc2)cs1 [Ebrotidine] (compound 10 µM)	-4.2
Cc1nn(C)c2c1C(c1ccc(C(F)(F)F)cc1)C(C#N)=C(N)O2 (configuration not stated) (compound 10 µM)	-1.17
O=C1O[C@]2(CC[C@H](C(=O)Nc3ccn(-c4ccccc4F)n3)CC2)c2cnccc21 (compound 10 µM)	0.73
Cc1noc(-c2ccc(-c3ccc(CC(=O)O)cc3)cc2)c1NC(=O)O[C@H](C)c1ccccc1 (compound 10 µM)	0.62
Cc1nc2n(c(=O)c1CCN1CCC(c3noc4cc(F)ccc34)CC1)CCCC2O (configuration not stated) [Paliperidone] (compound 10 µM)	0.37
COc1nc(C)nc(Cl)c1NC1=NCCN1 [Moxonidine] (compound 10 µM)	0.49
CN(C)CCC=C1c2ccccc2C=Cc2ccccc21 [Cyclobenzaprine (hydrochloride)] (compound 10 µM)	0.8
COCc1nnc(N2CC(Oc3ccc(F)cc3Cl)C2)n1-c1ccc(OC)nc1 (compound 10 µM)	-0.38
C/C(=N\NC(=O)C(NC(=O)c1ccccc1)c1n[nH]c(=O)c2ccccc12)c1cccc(Br)c1 (configuration not stated) (compound 10 µM)	0.96
C[C@H](NC(=O)CNC(=O)c1cccc(Cl)c1)c1ccccc1 (compound 10 µM)	0.04
CN1CCC(=C2c3ccccc3CCc3sccc32)CC1 [Pizotifen] (compound 10 µM)	0.35
CNC(=C[N+](=O)[O-])NCCSCc1ccc(CN(C)C)o1 [Ranitidine (hydrochloride)] (compound 10 µM)	0.47
COC(=O)[C@H]1[C@H]2C[C@H]3c4[nH]c5ccccc5c4CCN3C[C@H]2CC[C@@H]1O [Rauwolscine (hydrochloride)] (compound 10 µM)	0.42
Cc1nc(C(=O)N2CCC[C@H]2Cc2nnc(-c3ccccc3)o2)c(-c2ccccc2F)s1 (compound 10 µM)	0.95
C[C@H](Cc1cc2c(c(C(N)=O)c1)N(CCCO)CC2)NCCOc1ccccc1OCC(F)(F)F [Silodosin] (compound 10 µM)	-0.57
CCOC(=O)N1CCC(=C2c3ccc(Cl)cc3CCc3cccnc32)CC1 [Loratadine] (compound 10 µM)	-1.77
CC(COc1ccccc1)N(CCCl)Cc1ccccc1 (configuration not stated) [Phenoxybenzamine (hydrochloride)] (compound 10 µM)	0.33
CNS(=O)(=O)Cc1ccc2[nH]cc(CCN(C)C)c2c1 [Sumatriptan (succinate)] (compound 10 µM)	0.01
CN(C)CCC(c1ccc(Cl)cc1)c1ccccn1 (configuration not stated) [Chlorpheniramine (maleate)] (compound 10 µM)	-5.85
Cc1cccn2c(=O)c(C=C(C#N)c3nc4ccccc4s3)c(Oc3ccc(F)cc3)nc12 (compound 10 µM)	0.33
OC[C@@H](O)CN1CCN(c2ccccc2)CC1 [Levodropropizine] (compound 10 µM)	-0.63
CC(N)(C(=O)O)c1ccc(C(=O)O)cc1 (racemic) (compound 10 µM)	0.62
Cc1cncc(CN2CCC(=C3c4ccc(Cl)cc4CCc4cccnc43)CC2)c1 [Rupatadine (Fumarate)] (compound 10 µM)	-1.47
C=CCc1ccccc1OCC(O)CNC(C)C (configuration not stated) [Alprenolol (hydrochloride)] (compound 10 µM)	0.45
CN1CCN2c3ncccc3Cc3ccccc3C2C1 (configuration not stated) [Mirtazapine] (compound 10 µM)	0.65

Same assay, conditions: co-treatment: lapatinib 1 uM; 24 h

Structure (SMILES)	phospho-S6 immunofluorescence (z-score)
CCN(CCCc1ccccc1)CCCc1ccccc1 [Alverine (citrate)] (compound 10 µM)	-1.04
N#Cc1cc(NC(=O)C(=O)O)c(Cl)c(NC(=O)C(=O)O)c1 [Lodoxamide] (compound 10 µM)	0.6
CCCN(CCc1cccs1)C1CCc2c(O)cccc2C1 (racemic) [rac-Rotigotine (Hydrochloride)] (compound 10 µM)	0.67
OC(CCN1CCCCC1)(c1ccccc1)C1CCCCC1 (configuration not stated) [Trihexyphenidyl (hydrochloride)] (compound 10 µM)	-0.52
C[C@@H](NCCCc1cccc(C(F)(F)F)c1)c1cccc2ccccc12 [Cinacalcet (hydrochloride)] (compound 10 µM)	-11.2
